# Rows were chosen to be rich in hits. Some 4% of all compounds tested hit in one or more screens of this group.
# Mtb UGM inh = Mtb UDP-galactopyranose mutase inhibition | P9WIQ1 | inhibition, % at 10 µM | purified UGM, fluorescence polarization probe displacement | 0.06% of 320,000 active; in the data active = inhibition above about 10%, passing the limit was not always enough; inconclusive = no clear call, values can overlap the other calls
# GDH-TPI inh = inhibits GDH-TPI coupling enzymes, artifact for Mtb FBA screen. 1.2% of 360,000 active. GDH-TPI coupled enzyme counterscreen, NADH absorbance. inhibition, % at 4.8 µM; in the data active = inhibition above about 30%;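 also: 0% = DMSO wells and 100% = wells lacking the enzyme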
# Mtb betalactam = beta-lactam sensitization of Mtb H37Rv; M. tuberculosis H37Rv growth with meropenem, percent inhibition; inhibition, % at 25 µM; 0.27% of 330,000 active; AID 434955; call rule not given here;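 also: growth measured after seven days incubation then overnight dye step; 0% = bacteria only wells and 100% = bacteria with antibiotic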
# RecA intein inh = Mtb RecA intein splicing inhibition | cell-free RecA intein splicing, fluorescence | inhibition, % (test concentration not listed) | 0.75% of 290,000 active | P9WHJ3; in the data active = inhibition above about 30%; inconclusive = no clear call, values can overlap the other calls;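 also: 0% = vehicle wells and 100% = reference inhibitor control wells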
# Mtb FBA inh = inhibitors of M. tuberculosis fructose-bisphosphate aldolase; AID 588726; purified M. tuberculosis FBA, fluorescence read-out; 2.3% of 360,000 active; inhibition, % at 1 µM; P9WQA3; in the data active = inhibition above about 27%;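 also: 0% = vehicle and 100% = reference inhibitor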
# Rv3671c protease = Rv3671c (M. tuberculosis) protease inhibition | inhibition, % at 5.96 µM | P9WHR9 | 0.048% of 320,000 active; in the data active = inhibition above about 38%;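 also: extracellular domain of Rv3671c used as enzyme; 0% = enzyme with DMSO and 100% = no enzyme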
# Target sequence (P9WHR9 whole entry, looked up, the tested form may be a part): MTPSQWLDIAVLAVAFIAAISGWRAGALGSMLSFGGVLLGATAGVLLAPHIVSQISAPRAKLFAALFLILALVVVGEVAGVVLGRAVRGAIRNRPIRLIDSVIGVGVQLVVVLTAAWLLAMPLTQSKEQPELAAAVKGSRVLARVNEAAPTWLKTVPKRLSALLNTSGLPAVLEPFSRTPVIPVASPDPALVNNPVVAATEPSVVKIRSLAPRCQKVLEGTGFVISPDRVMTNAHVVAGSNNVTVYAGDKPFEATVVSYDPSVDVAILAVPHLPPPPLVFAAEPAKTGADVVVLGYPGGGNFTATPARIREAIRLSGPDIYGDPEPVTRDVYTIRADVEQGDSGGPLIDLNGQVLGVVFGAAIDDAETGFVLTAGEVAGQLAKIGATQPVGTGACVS
# * = called active by the depositor; ? = inconclusive; · = no result given; + = active, no number.
SMILES,Mtb UGM inh,GDH-TPI inh,Mtb betalactam,RecA intein inh,Mtb FBA inh,Rv3671c protease
CC(C)C(=O)Nc1ccccc1C(=O)N/N=C/c1ccc([N+](=O)[O-])cc1,0.3,34.5*,-8.1,-0.4,-0.4,-1.6
Cc1cc(=O)oc2c(CN3CCCC3)c(O)ccc12,-1.3,19.3,2.5,-59.1,+,10.1
CCn1c(COc2ccc(C)cc2)nc2ccccc21,-1.4,-1.2,-7.3,6.3,-0.7,-4.7
Cc1ccc(-n2nc(C)c3c2OC(N)=C(C#N)C3c2ccccc2F)cc1 (centres undefined),0.2,1.9,4.1,43.3*,-2.6,-13.8
O=C(c1cc(-c2ccc(Br)cc2)nc2ccccc12)N1CCN(c2ccccc2O)CC1,1.3,-5.0,-4.3,3.5,-1.2,-3.0
COc1ccc([N+](=O)[O-])cc1NC(=O)C(C)OC(=O)CN1C(=O)C2CC=CCC2C1=O (centres undefined),0.1,8.1,-3.9,-7.5,1.5,3.5
CSc1nc(C)c(Cc2c(F)cccc2Cl)c(=O)[nH]1,2.9,10.2,3.0,-3.7,1.0,-1.4
Cc1nc(NC(=O)c2ccco2)sc1C(=O)Nc1ccc(Br)cc1,2.3,51.6*,0.1,1.5,10.6,-33.9
CCOc1ccc(S(=O)(=O)N2CCCC(C(=O)N3CCOCC3)C2)cc1 (centres undefined),0.2,8.6,?,-1.1,2.5,6.4
O=C(CN1CCN(Cc2ccccc2)CC1)N/N=C\C=C/c1ccco1,1.8,43.2*,47.7,0.6,0.1,-2.6
Cc1c(-c2nc3ccccc3[nH]2)cnn1C,2.9,10.1,-2.0,·,2.5,-1.1
COCCNc1oc(-c2ccc(Cl)cc2)nc1C#N,·,37.0*,·,-0.9,+,·
COc1cc2c(cc1OC)-c1cc(N3CCCCCC3)nc(=O)n1CC2,-0.3,45.8*,-0.9,1.5,14.2,2.8
COc1cc(/C=C/c2nc3ccccc3c(=O)n2-c2ccccc2O)ccc1O,-6.6,23.5,9.7,2.6,-4.6,-5.5
Nc1cccc(-c2nc3ccccc3[nH]2)c1,-10.6,8.8,-3.0,0.2,136.1*,-2.0
C[C@H](CO)N1C[C@H](C)[C@@H](CN(C)S(=O)(=O)c2cccs2)Oc2c(NS(=O)(=O)c3ccc(F)cc3)cccc2C1=O,0.3,4.2,-4.6,·,1.2,5.1
COc1ccc(/C=N\NC(=O)c2cc3c(ccc4ccccc43)o2)cc1O,-2.6,39.2*,0.7,-5.2,8.7,·
O=C(N/N=C/c1ccc2c(c1)OCO2)c1ccc2ccccc2n1,-1.0,32.2*,59.7,-0.1,0.1,1.1
CCc1ccccc1-n1c(SCC(=O)c2c(N)n(C3CC3)c(=O)[nH]c2=O)nnc1N1CCOCC1,2.7,-4.4,-5.7,·,-1.3,-4.1
CCOc1ccccc1-c1cnc(NC)cn1,·,19.0,·,·,+,·
CCCCN1C=C(C(=O)OC)C(c2ccccc2Cl)C(C(=O)OC)=C1,-0.4,-2.2,-8.6,-94.6,171.2*,-18.1
CCOC(=O)c1sc(C)c2c(=O)n(CCc3ccccc3)nnc12,1.1,-1.9,-13.8,12.3,-6.6,-5.0
COc1ccc(C2Nc3ccccc3C(=O)N2Cc2ccco2)cc1COc1ccc([N+](=O)[O-])cc1 (centres undefined),-0.8,4.1,3.1,2.5,-0.4,-5.0
CC(CC(=O)Nc1ccc2c(c1)c(=O)n(C)n2Cc1ccc(F)cc1)c1ccccc1 (centres undefined),·,1.8,·,·,129.5*,·
COc1ccc(-c2ccnc3ncnn23)cc1,1.6,13.3,-0.2,1.0,+,17.6
SMILES,Mtb UGM inh,GDH-TPI inh,Mtb betalactam,RecA intein inh,Mtb FBA inh,Rv3671c protease
Fc1ccc(Oc2nc(-c3ccccc3)nnc2C(F)(F)F)cc1,-0.2,-2.6,15.6,62.0*,13.4,-4.7
COc1ccccc1CNC(=O)c1csc(Cc2ccc(Cl)cc2)n1,-2.0,1.1,5.5,3.1,3.1,-3.6
Cn1c(Cc2ccccc2)nnc1SCC(=O)NC1CCCC1,-0.9,10.3,1.3,-3.7,-0.2,-5.8
COc1ccc(-c2c(C#Cc3ccsc3)c3cc(-c4ccc5c(c4)OCCO5)ccc3n2C)cc1,0.8,42.1*,4.5,·,18.9,-1.9
COc1cc2c(cc1OC)-c1cc(OCc3cccnc3)nc(=O)n1CC2,·,40.5*,·,·,+,·
N#C/C(=C\c1ccc[nH]1)C(=O)NC1CC1,-5.3,31.9*,11.8,-0.6,-4.3,7.4
COc1cc(/C=N/NC(=O)c2sc(N)c(C#N)c2C)cc(Br)c1O,0.1,38.2*,5.7,2.3,-0.3,-36.2
COc1ccc(/C=C2\Sc3ccc(C(=O)NCc4cccnc4)cc3N(C)C2=O)cc1OC,2.8,34.6*,97.1,-0.9,0.5,-6.2
N#C/C(=C\c1c(N2CCCCC2)nc2ccccn2c1=O)C(=O)NCc1ccco1,-0.8,17.7,3.3,-1.9,-0.6,-13.1
COc1ccc(CCNCC(=O)Nc2ccc(C(=O)N3CCCCC3)cc2)cc1,-0.3,-1.9,-2.6,0.9,1.4,-1.1
O=c1c2ccccc2nc(/C=C/c2cccnc2)n1CCc1ccccc1,-0.3,36.5*,-0.2,42.9*,0.4,-1.3
Cc1ccc(C(=O)N/C(=C/c2ccc(-c3cccc([N+](=O)[O-])c3)o2)C(=O)NC(C)C)cc1,1.8,49.4*,65.5,-1.0,-2.8,1.8
N#Cc1cccc(OC(=O)C2CCN(C(=O)c3ccc(F)cc3)CC2)c1,·,4.4,·,·,0.6,·
O=C(CNC(=O)C12CC3CC(CC(C3)C1)C2)N/N=C\c1ccccn1,1.2,2.4,2.6,-2.4,1.4,-1.6
O=C(N/N=C/C=C/c1ccccc1)c1cc(C2CC2)[nH]n1,-1.8,66.9*,-3.6,-1.0,-0.9,7.0
CCC(NC(=O)COc1cc2c(c3oc(=O)c(C)c(C)c13)CCC(C)(C)O2)C(=O)O (centres undefined),2.6,7.1,2.6,-0.8,+,2.9
Cc1ccc(C(=O)/C=C/N(C)C)cn1,0.0,31.4*,-10.8,1.1,-1.7,-0.9
COc1ccc(C2CC(c3ccccc3)=NN2c2ccc(S(N)(=O)=O)cc2)cc1 (centres undefined),-2.2,10.7,94.3,-10.9,+,-2.4
CCc1cc2c(=O)c(-c3nc4ccccc4n3C)c(C)oc2c(CN2CCN(CCO)CC2)c1O,-0.2,35.1*,-4.6,-2.7,11.9,3.0
CCC(=O)Nc1ccc(C(=O)N/N=C/c2ccc([N+](=O)[O-])cc2)cc1,·,50.6*,11.0,8.2,-1.8,-2.7
COc1ccc(CCC(=O)NC2CCCCC2)cc1,-0.4,-0.4,-9.0,-0.1,-0.2,3.3
COC(=O)CCCC1=CC2=C(c3ccccc3)C(=O)C(C)(OC(=O)C3CCCC3)C(=O)C2=CN1CCCCO (centres undefined),0.4,-6.7,-1.5,39.2*,1.7,-3.7
COc1ccc(NC(=O)CN(C)C(=O)c2cccc3ccccc23)cc1,0.8,1.4,-7.7,1.6,131.4*,-11.6
Cc1[nH]ncc1-c1nc2ccccc2[nH]1,-0.3,-3.0,-1.0,-1.1,-0.1,5.4
CC(C)CC(=O)OC1C(N2CCOCC2)c2c(ccc(/C=C/C(=O)N3CCOCC3)c2O)OC1(C)C (centres undefined),-0.4,31.3*,-2.1,0.2,6.1,-4.7
SMILES,Mtb UGM inh,GDH-TPI inh,Mtb betalactam,RecA intein inh,Mtb FBA inh,Rv3671c protease
Cc1ccccc1N=Nc1c(O)n(C)c2ccccc12,-1.3,21.0,0.9,-1.7,-1.8,3.8
O=C1CCN(CCc2ccccc2)CCN1CCO,2.6,7.4,6.8,-0.1,1.2,4.2
Cc1ccc2[nH]c3c(N4CCc5ccccc5C4)ncnc3c2c1,0.2,16.6,99.2,6.7,8.6,3.9
CN(C)S(=O)(=O)c1ccc(C(=O)OCc2nnc(-c3ccccc3)o2)cc1,-2.1,2.5,55.9,0.8,0.7,-0.2
CCN(CC)S(=O)(=O)c1ccc(OC)c(NC(=O)/C=C/c2ccco2)c1,-1.8,35.0*,-2.0,1.2,-1.8,0.0
COc1cc(COc2ccc3c(C)c(CC(=O)O)c(=O)oc3c2C)cc(OC)c1OC,-1.6,1.9,3.8,-2.3,14.3,7.1
